We go through 10 compounds from PubChem BioAssay (Tox21).

Records with an inconclusive call do not appear. Activity calls are given as the source filed them. Unless noted, the call rests on the fitted dose curve.

A short description of assay [1]: Nuclear factor erythroid 2-related factor 2/antioxidant responsive element (Nrf2/ARE) small molecule agonists: qHTS cell viability counter screen in human keratinocytes (AID 1919968; active means well fitted curve in the direction sought with a large enough effect in the repeat runs; an effect the other way counts as inactive or inconclusive; further: nearly all actives have a fitted effect of over 55% in size; further: potency means the concentration at half of the fitted maximal effect). The gist of the method: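 KeratinoSens HaCaT cells, 1,500/well, preincubated 5 h, then exposed to compounds in DMSO for 23 h at 37 C/5% CO2. Viability read as CellTiter-Fluor fluorescence after 1 h, in the same wells as the ARE-luciferase read.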
A general note: Quantitative high-throughput screening tests each substance at several concentrations.

The nature of assay [2]: Nuclear factor erythroid 2-related factor 2/antioxidant responsive element (Nrf2/ARE) small molecule agonists: luciferase reporter gene qHTS assay in human keratinocytes (AID 1919969). Further: nearly all actives have a fitted effect of over 35% in size. Further: potency means the concentration at half of the fitted maximal effect.
Assay [3] concerns the target Gonadotropin-releasing hormone receptor (Homo sapiens) (UniProt P30968). The assay can be described thus: Human gonadotropin-releasing hormone receptor (GnRHR) small molecule agonists, calcium flux assay in GnRHR-HEK293 cells (AID 1920063). Further: nearly all actives have a fitted effect of over 35% in size. The procedure, abridged: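 HEK293 cells stably expressing human GnRHR were dye-loaded for 1 h at 37 C. Compound was added in agonist mode and fluorescence (Ex/Em 480/540) recorded kinetically for 3 min. Fifteen concentrations, triplicates.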
(Calcium assays in cells follow changes in intracellular calcium, usually with a dye or a luminescent sensor.)

Assay [4] concerns the target KiSS-1 receptor (Homo sapiens) (UniProt Q969F8). Description: Human kisspeptin (KISS1R) small molecule agonists, calcium flux assay in KISS1R-HEK293 cells (AID 1920064; active means well fitted curve in the direction sought with a large enough effect in the repeat runs; an effect the other way counts as inactive or inconclusive). The procedure, abridged:
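HEK293 cells stably expressing human KISS1R were loaded with calcium dye for 1 h at 37 C, then given compound; fluorescence (Ex/Em 480/540) was read kinetically for 3 min. Fifteen concentrations, triplicate.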

Assay [5] in a line: G protein-coupled receptor (GPCR) small molecule agonists, calcium flux assay: HEK293 wild type cell line counter screen (AID 1920065). The gist of the method:
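Wild-type HEK293 cells plated 18 h, loaded with calcium dye 1 h at 37 C, then compounds added in agonist mode (ATP as positive control). Kinetic fluorescence Ex/Em 480/540 recorded 3 min at 1 sec intervals; 15 concentrations, triplicate.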

Assay [6] can be described thus: p53 small molecule agonists, cell-based qHTS assay: qHTS cell viability counter screen (AID 1963581). Further: nearly all actives have a fitted effect of over 45% in size. The gist of the method:
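p53RE-bla HCT-116 cells, compounds added 5 h after plating and incubated 16 h at 37 C. Cytotoxicity measured in the same wells as intracellular ATP by CellTiter-Glo luminescence after 30 min at room temperature.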

The target in assay [7] is 5-hydroxytryptamine receptor 2A (Homo sapiens) (UniProt P28223). The assay can be described thus: 5-hydroxytryptamine receptor 2A (HTR2A) small molecule antagonists, cell-based qHTS assay (AID 1963586). Further: nearly all actives have a fitted effect of over 45% in size. The procedure, abridged: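 Antagonist-mode intracellular calcium assay: DOI (4 nM) added after 5 min compound pre-incubation at room temperature to dye-loaded HTR2A-CHO cells. Fluorescence followed for 3 min, sampled every second.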
Sequence of 5-hydroxytryptamine receptor 2A (Homo sapiens) (P28223 whole entry, looked up): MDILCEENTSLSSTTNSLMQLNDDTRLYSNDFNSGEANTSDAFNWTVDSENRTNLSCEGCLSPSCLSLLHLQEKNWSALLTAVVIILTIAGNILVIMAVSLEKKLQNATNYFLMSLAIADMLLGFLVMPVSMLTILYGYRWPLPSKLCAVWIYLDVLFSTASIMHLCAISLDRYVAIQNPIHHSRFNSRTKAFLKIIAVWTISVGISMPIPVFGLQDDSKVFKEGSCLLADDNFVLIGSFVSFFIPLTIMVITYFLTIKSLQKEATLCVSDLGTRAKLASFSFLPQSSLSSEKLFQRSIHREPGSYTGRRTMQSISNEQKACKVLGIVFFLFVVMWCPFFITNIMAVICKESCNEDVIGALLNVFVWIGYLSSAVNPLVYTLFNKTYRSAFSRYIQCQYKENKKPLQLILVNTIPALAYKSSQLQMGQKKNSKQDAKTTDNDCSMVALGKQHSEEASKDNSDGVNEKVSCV

For assay [8] the target is unchanged. The assay can be described thus: 5-hydroxytryptamine receptor 2A (HTR2A) small molecule agonists, cell-based qHTS assay (AID 1963587). Further: nearly all actives have a fitted effect of over 30% in size. Further: potency means the concentration at half of the fitted maximal effect. The gist of the method:
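Kinetic calcium-flux fluorescence (2 min, 1 sec intervals) after compound addition in agonist mode. HTR2A-CHO cells were cultured 18 h, then dye-loaded 1 h at 37 C.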

The target of assay [9] is Muscarinic acetylcholine receptor M1 (Homo sapiens) (UniProt P11229). Description: Cholinergic receptor muscarinic 1 (CHRM1) small molecule antagonists, cell-based qHTS assay (AID 1963588). Further: nearly all actives have a fitted effect of over 40% in size. Further: potency means the concentration at half of the fitted maximal effect. The gist of the method:
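CHRM1-CHO calcium-flux assay, antagonist mode. Cells were seeded 18 h, dye-loaded 1 h at 37 C and given compound for 5 min at RT, then acetylcholine was added at 50nM. FDSS fluorescence was read 3 min; 15 concentrations, three runs.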

Assay [10] shares this target. Description: Cholinergic receptor muscarinic 1 (CHRM1) small molecule agonists, cell-based qHTS assay (AID 1963589). Further: nearly all actives have a fitted effect of over 35% in size. The procedure, abridged: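 CHO cells stably expressing human CHRM1 were loaded with calcium dye for 1 h at 37 C, then compound was added in agonist mode. Intracellular calcium fluorescence was followed kinetically at 1 s intervals. Fifteen concentrations were tested in three independent runs.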

Assay [11] addresses Beta-2 adrenergic receptor (Homo sapiens) (UniProt P07550). Description: Adrenergic beta2 receptor (ADRB2) small molecule antagonists, cell-based qHTS assay (AID 1963592). Further: nearly all actives have a fitted effect of over 50% in size. Further: potency means the concentration at half of the fitted maximal effect. The gist of the method: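 Cells (CHO, stable ADRB2 overexpression) incubated 18-20hr at 37C; compounds added from DMSO; agonist mix (1nM isoproterenol, 100uM IBMX, 25uM Ro-20-1724) added; 0.5hr RT; d2-cAMP and anti-cAMP-cryptate added; 1hr RT; 665/615 nm read.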

Assay [12] addresses D(2) dopamine receptor (Homo sapiens) (UniProt P14416). The assay can be described thus: Dopamine D2 receptor (DRD2) small molecule agonists, cell-based qHTS assay (AID 1963594). Further: nearly all actives have a fitted effect of over 35% in size. The procedure, abridged: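 cAMP accumulation in DRD2-HEK293 cells measured by HTRF after 1 h detection; compounds added 10 min before NKH477 (200nM […]) forskolin-analogue stimulation, 30 min at room temperature, with Ro20-1724 present at 0.1 mM final.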

Assay [13] has the same target. Description: Dopamine D2 receptor (DRD2) small molecule antagonists, cell-based qHTS assay (AID 1963595; active means well fitted inhibition curve with a large enough effect in the signal ratio in the repeat runs, with a control signal flat; the % refers to the signal ratio; further: potency means the concentration at half of the fitted maximal effect). The gist of the method: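 HEK293 cells stably expressing DRD2, preincubated with 0.1 mM Ro20-1724 and compounds 10 min, were stimulated with 200 nM NKH477 plus 12 nM quinpirole for 30 min at room temperature; cAMP measured by HTRF (665/620 nm).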
Assay [14] in a line: cAMP Responsive Elements (CRE) small molecule agonists, cell-based qHTS assay (AID 1963590). The gist of the method:
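CRE-bla HEK 293T cells, 2,000/well in DMEM with 10% dialyzed FBS and 25 mM HEPES, pre-incubated 18 h at 37 C, then exposed to compound 3 h at 37 C. Beta-lactamase reporter read with LiveBLAzer B/G FRET substrate after 2 h at room temperature.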

A short description of assay [15]: p53 small molecule agonists, cell-based qHTS assay with rat liver microsomes (AID 1963578). The procedure, abridged: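 p53RE-bla cells were exposed to compounds together with rat liver microsomes (0.5 mg/mL final) and NADPH (0.5 mg/mL final) for 16 h at 37 C, then read by LiveBLAzer beta-lactamase fluorescence after 2 h at room temperature.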
A short description of assay [16]: p53 small molecule agonists, cell-based qHTS assay with human liver microsomes: qHTS cell viability counter screen (AID 1963579). Further: nearly all actives have a fitted effect of over 45% in size. The gist of the method: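 p53RE-bla cells (4,000/well) were pre-incubated 5 h at 37 C, then given compounds in DMSO plus human liver microsomes (0.5 mg/mL final) and NADPH (0.5 mg/mL final) for 16 h at 37 C. Viability was read by CellTiter-Glo luminescence.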

A short description of assay [17]: p53 small molecule agonists, cell-based qHTS assay with rat liver microsomes: qHTS cell viability counter screen (AID 1963580). Further: nearly all actives have a fitted effect of over 45% in size. Further: potency means the concentration at half of the fitted maximal effect. The gist of the method: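 Intracellular ATP, by CellTiter-Glo luminescence, defines viability. HCT-116 p53RE-bla cells, 4,000 per well, were compound-treated in the presence of rat liver microsomes and NADPH for 16 h at 37 C.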
Assay [18] is described as follows: p53 small molecule agonists, cell-based qHTS assay (AID 1963582; active means well fitted activation curve with a large enough effect in the signal ratio in the repeat runs, not every such curve was filed as active; the % refers to the signal ratio). The procedure, abridged: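 p53RE-bla reporter cells, compounds added in DMSO after 5 h plating, incubated 16 h at 37 C. Beta-lactamase read via 2 h room-temperature LiveBLAzer B/G FRET substrate, fluorescence intensity.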
Assay [19] can be described thus: cAMP Responsive Elements (CRE) small molecule antagonists, cell-based qHTS assay (AID 1963591; active means well fitted inhibition curve with a large enough effect in the signal ratio in the repeat runs, not every such curve was filed as active; the % refers to the signal ratio). The gist of the method:
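CRE-bla HEK293T cells plated 18 h, then given compound plus NKH477 at 0.25 uM final for 3 h at 37C. Beta-lactamase reporter read with LiveBLAzer B/G FRET substrate after 2 h at room temperature.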

In assay [20] the target is Beta-2 adrenergic receptor (Homo sapiens) (UniProt P07550). The assay can be described thus: Adrenergic beta2 receptor (ADRB2) small molecule agonists, cell-based qHTS assay (AID 1963593).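 Further: CHO cells stably overexpressing human ADRB2.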 The procedure, abridged:
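CHO cells stably over-expressing ADRB2 were plated overnight at 37C, then dosed with compounds plus a stimulation mix containing 100uM IBMX and 25uM Ro-20-1724 for 0.5hr at room temperature. cAMP was measured by HTRF competition, 1hr.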

Sequence of Muscarinic acetylcholine receptor M1 (Homo sapiens) (P11229 whole entry, looked up): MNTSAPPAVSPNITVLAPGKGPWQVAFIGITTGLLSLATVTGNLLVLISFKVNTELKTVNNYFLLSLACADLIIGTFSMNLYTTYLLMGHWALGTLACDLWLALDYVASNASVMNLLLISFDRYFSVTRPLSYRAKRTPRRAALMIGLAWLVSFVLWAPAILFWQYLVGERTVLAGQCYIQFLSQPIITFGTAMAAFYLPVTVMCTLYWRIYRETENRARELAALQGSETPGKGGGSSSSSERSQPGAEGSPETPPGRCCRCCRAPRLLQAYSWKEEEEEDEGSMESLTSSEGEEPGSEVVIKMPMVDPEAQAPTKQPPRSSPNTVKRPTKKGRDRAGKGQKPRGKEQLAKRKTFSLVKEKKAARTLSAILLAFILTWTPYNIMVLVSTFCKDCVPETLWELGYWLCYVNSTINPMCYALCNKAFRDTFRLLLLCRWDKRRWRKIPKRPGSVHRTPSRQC
Sequence of Beta-2 adrenergic receptor (Homo sapiens) (P07550 whole entry, looked up): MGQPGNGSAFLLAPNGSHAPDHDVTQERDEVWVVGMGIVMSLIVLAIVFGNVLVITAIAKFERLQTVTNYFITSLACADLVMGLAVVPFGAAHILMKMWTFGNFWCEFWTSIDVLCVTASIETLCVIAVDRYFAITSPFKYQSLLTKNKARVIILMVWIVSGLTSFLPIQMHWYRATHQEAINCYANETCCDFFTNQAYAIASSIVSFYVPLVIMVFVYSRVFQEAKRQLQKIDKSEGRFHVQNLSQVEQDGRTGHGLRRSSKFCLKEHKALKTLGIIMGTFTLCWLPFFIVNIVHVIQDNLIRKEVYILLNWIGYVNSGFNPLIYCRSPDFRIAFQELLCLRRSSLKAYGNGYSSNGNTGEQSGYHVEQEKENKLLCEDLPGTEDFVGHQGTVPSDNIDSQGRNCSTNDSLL
Sequence of Gonadotropin-releasing hormone receptor (Homo sapiens) (P30968 whole entry, looked up): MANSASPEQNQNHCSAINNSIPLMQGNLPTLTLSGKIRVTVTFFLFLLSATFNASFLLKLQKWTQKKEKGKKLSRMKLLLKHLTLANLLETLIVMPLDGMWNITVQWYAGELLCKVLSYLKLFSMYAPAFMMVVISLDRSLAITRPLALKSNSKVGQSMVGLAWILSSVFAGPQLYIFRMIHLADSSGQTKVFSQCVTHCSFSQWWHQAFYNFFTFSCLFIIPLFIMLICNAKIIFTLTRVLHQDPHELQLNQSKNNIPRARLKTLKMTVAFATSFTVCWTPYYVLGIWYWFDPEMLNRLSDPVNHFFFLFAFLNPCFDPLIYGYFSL
Sequence of D(2) dopamine receptor (Homo sapiens) (P14416 whole entry, looked up): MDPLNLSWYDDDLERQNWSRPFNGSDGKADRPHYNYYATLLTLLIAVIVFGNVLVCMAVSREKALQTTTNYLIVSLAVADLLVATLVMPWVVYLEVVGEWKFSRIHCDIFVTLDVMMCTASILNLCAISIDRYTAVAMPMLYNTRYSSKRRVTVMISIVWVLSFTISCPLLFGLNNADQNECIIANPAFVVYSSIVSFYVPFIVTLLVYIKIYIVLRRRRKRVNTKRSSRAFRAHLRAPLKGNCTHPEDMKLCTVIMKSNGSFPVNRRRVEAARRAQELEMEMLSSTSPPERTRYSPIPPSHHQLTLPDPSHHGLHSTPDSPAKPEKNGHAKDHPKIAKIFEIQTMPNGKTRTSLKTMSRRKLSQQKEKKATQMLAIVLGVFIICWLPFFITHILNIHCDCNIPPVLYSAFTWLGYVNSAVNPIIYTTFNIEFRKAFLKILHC
Sequence of KiSS-1 receptor (Homo sapiens) (Q969F8 whole entry, looked up): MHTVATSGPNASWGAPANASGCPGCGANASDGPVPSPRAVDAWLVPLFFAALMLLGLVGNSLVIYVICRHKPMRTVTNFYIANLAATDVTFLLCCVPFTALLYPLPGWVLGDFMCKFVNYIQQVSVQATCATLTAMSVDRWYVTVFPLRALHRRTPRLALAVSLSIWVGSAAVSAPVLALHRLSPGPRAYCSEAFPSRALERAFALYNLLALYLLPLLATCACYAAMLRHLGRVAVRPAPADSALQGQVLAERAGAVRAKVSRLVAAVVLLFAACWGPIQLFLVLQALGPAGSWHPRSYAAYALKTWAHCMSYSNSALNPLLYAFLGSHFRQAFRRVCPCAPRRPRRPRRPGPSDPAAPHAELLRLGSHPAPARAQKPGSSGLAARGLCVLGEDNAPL

On to `COc1ccc(/C=C/C(=O)c2ccc(OC)cc2OC)cc1`, for which the Potency entry in assay [1], in [3], in assay [4], in assay [5], in assay [6] and in [7] was “inactive” in each case. Moreover, the Potency result in assay [8], in assay [9], in assay [10], in assay [11], in assay [12] and in assay [13] was “inactive” throughout. In addition, in assay [2], the Potency is 29.8 µM (active).

For `CCC1(c2cnc[nH]2)Cc2ccccc2C1`, the Potency entry in assay [1], in assay [2], in assay [3], in assay [4], in assay [5] and in assay [7] was “inactive” in each case. Also, the Potency entry in [8], in [9], in [10], in assay [14], in [11] and in assay [13] was “inactive” each time.

Turning to `CN1CCN(c2ccccc2/C=C2\SCCN(c3ccc(Cl)c(Cl)c3)C2=O)CC1`, the Potency is 43.3 µM (active) in assay [1]; 45.8 µM (active) in assay [17]; 7.48 µM (active) in [9]; 0.77 µM (active) in assay [11]; 54.5 µM (active) in assay [13]. Besides, the Potency entry in [2], in assay [3], in assay [4], in [15], in assay [16] and in [6] was “inactive” throughout. Also, the Potency result in assay [18], in [7], in assay [10], in [14] and in assay [19] was “inactive” each time.

With `C[C@H](NC(CCc1ccccc1)C(=O)O)C(=O)N1CCC[C@H]1C(=O)O` (some centres undefined), the Potency result in [1], in assay [2], in [3], in assay [4], in assay [5] and in [17] was “inactive” throughout. For the same compound, the Potency entry in [8], in assay [9], in [10], in assay [14], in [19] and in assay [11] was “inactive” in each case. Also, the Potency result in [20], in [12] and in assay [13] was “inactive” in each case.

As to `CCCCCCCCCCCCCCC[C@H](O)[C@@H](N)CO`, the Potency result in assay [1], in [2], in assay [3], in assay [4], in assay [16] and in assay [6] was “inactive” in each case. For the same compound, the Potency result in assay [18], in [7], in assay [9], in assay [10], in assay [14] and in assay [20] was “inactive” in each case. Besides, in assay [13], the Potency result was “inactive”. In [8], the Potency was 7.56 µM (active).

With `Nc1nnc(-c2ccc([N+](=O)[O-])o2)o1`, the Potency result in assay [1], in [3], in [4], in assay [15], in assay [16] and in assay [17] was “inactive” in each case. The Potency entry in assay [6], in assay [18], in [7], in assay [8], in assay [9] and in assay [10] was “inactive” in each case. Also, the Potency entry in [14], in assay [11], in assay [20] and in assay [12] was “inactive” throughout. The Potency in [2] was 61.1 µM (active).

As to `Cc1[nH]nc2c1N=C(c1ccccc1Cl)c1cc([N+](=O)[O-])ccc1N2`, the Potency is 24.3 µM (active) in assay [1], 54.5 µM (active) in assay [2] and 21.7 µM (active) in assay [11]. The Potency entry in [3], in assay [4], in assay [5], in [7], in [8] and in [9] was “inactive” in each case. Also, the Potency result in assay [10], in [19] and in [12] was “inactive” in each case.

For `COc1cc(C)cc(O)c1`, the Potency entry in assay [1], in assay [2], in [3], in assay [4], in assay [5] and in assay [6] was “inactive” throughout. Besides, the Potency result in assay [7], in assay [8], in assay [9], in assay [10], in [14] and in [11] was “inactive” each time. Moreover, the Potency result in assay [20], in assay [12] and in assay [13] was “inactive” throughout.

Take `O=C(OCCc1ccccc1)c1ccccc1`: the Potency entry in assay [1], in assay [3], in assay [4], in [6], in [18] and in [7] was “inactive” in each case. Moreover, the Potency entry in assay [8], in [10], in [11], in [20], in [12] and in [13] was “inactive” each time. Besides, in assay [2], the Potency is 27.3 µM (active).

On to `FC1(F)C(F)(F)C(F)(F)C2(F)C(F)(F)C(F)(F)C(F)(F)C(F)(F)C2(F)C1(F)F` (centres undefined), for which the Potency result in assay [1], in assay [2], in assay [3], in [4], in [15] and in assay [16] was “inactive” each time. For the same compound, the Potency entry in [17], in [6], in assay [7], in assay [8], in [9] and in assay [10] was “inactive” in each case. The Potency result in assay [14], in [19], in [11], in assay [20] and in assay [13] was “inactive” in each case.
